From PubChem BioAssay (EPA / NIEHS)
Where a structure was tested more than once in an assay, its records may differ in their call. Calls of active or inactive are those of the source. How the source made its calls: active means hit-call score of the fitted dose curve at least 0.9, where 1 is the maximum; inactive means score below 0.9.

Assays:
[1] = ATG_E_Box_CIS: Attagene CIS-FACTORIAL HepG2 Assay for human Enhancer Box (E-box) (AID 2282936); conditions: HepG2 E-box cis-reporter transcription, actives raise or lower the signal
How it was run: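 First, HepG2 cells receive multiple cis-regulated reporter constructs by transient transfection. Next, chemicals are applied for 24 h. Finally, reporter mRNA is quantified via RT-PCR and capillary electrophoresis, with DMSO as baseline.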

[2] = ATG_M_61_CIS: Attagene CIS-FACTORIAL HepG2 Assay for M61 Transcription Factor (Internal Marker) (AID 2282937); conditions: HepG2 Attagene CIS-FACTORIAL M61 internal marker reporter; actives raise or lower the signal
How it was run: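 Fluorescence from labelled cDNA fragments, separated by capillary electrophoresis, quantifies reporter induction. HepG2 cells bearing transiently transfected cis-promoter MRTUs were incubated with test chemical for 24 h; DMSO defined baseline for gain/loss fitting.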

[3] = ATG_EGR_CIS: Attagene CIS-FACTORIAL HepG2 Assay for human Early Growth Response 1 (EGR1) (AID 2282938); conditions: HepG2 Attagene CIS-FACTORIAL EGR reporter mRNA; actives raise or lower the signal
How it was run: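 Cell-based multiplex transcription assay: HepG2 carrying transfected cis-element reporter units, 24 h chemical treatment. Fluorescence from capillary electrophoresis of RT-PCR products gives mRNA levels; fitting is bidirectional relative to DMSO.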

[4] = ATG_M_19_CIS: Attagene CIS-FACTORIAL HepG2 Assay for M19 Transcription Factor (Internal Marker) (AID 2282939); conditions: HepG2 Attagene CIS-FACTORIAL M19 internal marker reporter; actives raise or lower the signal
How it was run: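 Chemical-treated HepG2 (24 h) with MRTU constructs; reporter transcripts detected by fluorescent RT-PCR fragment analysis on capillary electrophoresis. Internal background marker, DMSO as baseline.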

[5] = ATG_ERE_CIS: Attagene CIS-FACTORIAL HepG2 Assay for Estrogen Response Element (ERE) (AID 2282940); conditions: HepG2 ERE cis-reporter, Attagene RNA transcript; actives raise or lower the signal
How it was run: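 Human liver cells (HepG2) bearing transiently transfected, promoter-regulated reporter units were exposed 24 h. Reporter mRNA induction was detected by capillary electrophoresis of labelled RT-PCR products and fitted bidirectionally to DMSO.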

[6] = ATG_Ets_CIS: Attagene CIS-FACTORIAL HepG2 Assay for human Erythroblast Transformation Specific (ETS) (AID 2282941); conditions: HepG2 ETS cis-reporter transcription, actives raise or lower the signal
How it was run: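 After transient cis-reporter transfection, HepG2 cells receive test chemical for 24 h. Reporter mRNA levels, measured by RT-PCR and capillary electrophoresis fluorescence, are analysed bidirectionally relative to the DMSO baseline.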

[7] = biological target: Hepatocyte nuclear factor 3-beta (Homo sapiens) (UniProt Q9Y261); experiment: ATG_FoxA2_CIS: Attagene CIS-FACTORIAL HepG2 Assay for human Forkhead box A2 (FOXA2) (AID 2282942); conditions: HepG2 cis-reporter transcription factor activity, 24 h; actives raise or lower the signal
How it was run: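 In transiently transfected human HepG2 cells, promoter-driven reporter mRNA levels after 24 h chemical exposure are determined via RT-PCR with capillary electrophoresis. DMSO serves as baseline for bidirectional fitting.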

[8] = ATG_FoxO_CIS: Attagene CIS-FACTORIAL HepG2 Assay for human Forkhead box O (FoxO) (AID 2282943); conditions: HepG2 Attagene cis-reporter, FoxO element, mRNA; actives raise or lower the signal
How it was run: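 HepG2 cells transiently transfected with cis-element-driven reporter units report endogenous FoxO activity. After 24 h chemical exposure, reporter mRNA quantified by RT-PCR, fluorescent labeling, HpaI digestion and capillary electrophoresis; bidirectional fit versus DMSO.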

[9] = ATG_GATA_CIS: Attagene CIS-FACTORIAL HepG2 Assay for human GATA Binding Protein (AID 2282944); conditions: HepG2 GATA cis-element reporter, Attagene multiplex mRNA; actives raise or lower the signal
How it was run: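 Transfected cis-reporter HepG2 cells were treated with chemicals for 24 hours. Total RNA was then converted to cDNA, amplified with reporter-specific primers and analysed by fluorescent capillary electrophoresis, using DMSO-treated wells as baseline.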

[10] = ATG_GLI_CIS: Attagene CIS-FACTORIAL HepG2 Assay for human Zinc Finger Protein GLI1 (AID 2282945); conditions: HepG2, Attagene cis-factorial reporter mRNA, GLI element; actives raise or lower the signal
How it was run: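 Transiently transfected HepG2 cells report endogenous transcription factor activity via cis-element-driven reporter units. After 24 h compound exposure, reporter mRNA was measured by RT-PCR with capillary electrophoresis; bidirectional fitting against DMSO baseline.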

[11] = biological target: Bile acid receptor (Homo sapiens) (UniProt Q96RI1); experiment: ATG_IR1_CIS: Attagene CIS-FACTORIAL HepG2 Assay for human Nuclear Receptor Subfamily 1 Group H Member 4 (NR1H4), IR1 submotif (AID 2282946); conditions: IR1 reporter transcription, actives raise or lower the signal
How it was run: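 HepG2 cells transiently transfected with multiple cis-promoter-driven reporter units to measure endogenous transcription factor activity; 24 h exposure. Reporter mRNA read by RT-PCR, FAM labelling, HpaI digestion and capillary electrophoresis. Bidirectional fit versus DMSO.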

[12] = ATG_GRE_CIS: Attagene CIS-FACTORIAL HepG2 Assay for human Glucocorticoid Response Elements (GRE) (AID 2282947); conditions: HepG2 GRE cis-reporter, Attagene multiplex mRNA; actives raise or lower the signal
How it was run: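 Endogenous transcription factor activity is read through cis-element reporter constructs transiently transfected into HepG2 cells. After 24 h treatment, labelled RT-PCR products are resolved by capillary electrophoresis; DMSO sets baseline for bidirectional curve fitting.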

[13] = ATG_ISRE_CIS: Attagene CIS-FACTORIAL HepG2 Assay for human Interferon Regulatory Factor 1 (IRF1) binding to an Interferon-Stimulated Response Element (ISRE) (AID 2282948); conditions: HepG2 ISRE cis-reporter (Attagene), mRNA transcription readout; actives raise or lower the signal
How it was run: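 Quantitation relies on labelled RT-PCR fragments separated by capillary electrophoresis. Human HepG2 cells bearing cis-promoter reporter constructs were treated 24 h; DMSO served as baseline for bidirectional fitting.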

[14] = ATG_M_32_CIS: Attagene CIS-FACTORIAL HepG2 Assay for M32 Transcription Factor (Internal Marker) (AID 2282949); conditions: HepG2 Attagene cis-factorial M32 reporter, mRNA; actives raise or lower the signal;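 further: background control marker of the multiplexed CIS panel rather than a real target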
How it was run: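 Following 24 h chemical exposure of HepG2 cells transiently expressing cis-promoter reporter constructs, reporter transcript levels were determined by RT-PCR with fluorescent labelling and capillary electrophoresis, then fitted bidirectionally against DMSO.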

[15] = ATG_M_06_CIS: Attagene CIS-FACTORIAL HepG2 Assay for M06 Transcription Factor (Internal Marker) (AID 2282950); conditions: HepG2 Attagene CIS-FACTORIAL M06 internal marker reporter; actives raise or lower the signal
How it was run: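 Cells (HepG2, transiently carrying cis-driven reporter units) receive chemical for 24 h before RNA isolation. Reporter cDNA is PCR-amplified, FAM-labelled by primer extension, HpaI-digested and sized on a capillary analyser.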

[16] = biological target: Hypoxia-inducible factor 1-alpha (Homo sapiens) (UniProt Q16665); experiment: ATG_HIF1a_CIS: Attagene CIS-FACTORIAL HepG2 Assay for human Hypoxia Inducible Factor 1 (HIF1A) (AID 2282951); conditions: HepG2 Attagene cis-factorial HIF1a reporter transcription; actives raise or lower the signal
How it was run: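 In this multiplexed cell assay, HepG2 cells bearing transfected cis reporters are dosed for 24 h and reporter mRNA is read by RT-PCR plus capillary electrophoresis; signal increases and decreases are both scored against DMSO.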

[17] = biological target: Hepatocyte nuclear factor 6 (Homo sapiens) (UniProt Q9UBC0); experiment: ATG_HNF6_CIS: Attagene CIS-FACTORIAL HepG2 Assay for human Hepatocyte Nuclear Factor 6 (HNF6) (AID 2282952); conditions: HepG2 Attagene cis-factorial HNF6 reporter transcription; actives raise or lower the signal
How it was run: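 Cells are HepG2 carrying transiently transfected cis-promoter reporter units. Treatment lasts 24 h, after which reporter transcripts are reverse-transcribed, amplified, FAM-labelled and sized by capillary electrophoresis. DMSO serves as baseline.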

[18] = ATG_MRE_CIS: Attagene CIS-FACTORIAL HepG2 Assay for human Metal Responsive Element (MRE) (AID 2282954); conditions: HepG2 MRE cis-reporter transcription, Attagene multiplex; actives raise or lower the signal
How it was run: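 Fluorescent reporter fragments separated by capillary electrophoresis give mRNA induction for the MRE unit after 24 h treatment of transfected HepG2 cells. Endogenous transcription-factor activity is read; DMSO serves as negative control and baseline.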

[19] = ATG_PBREM_CIS: Attagene CIS-FACTORIAL HepG2 Assay for human Phenobarbital-responsive Enhancer Module (PBREM) (AID 2282955); conditions: HepG2 PBREM cis-reporter, Attagene multiplexed transcription; actives raise or lower the signal
How it was run: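 After a 24 h incubation with test chemical, transfected HepG2 cells yield total RNA; reporter-specific RT-PCR products are fluorescently labelled, HpaI-digested and resolved by capillary electrophoresis against ROX size standards.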

[20] = biological target: Heat shock factor protein 1 (Homo sapiens) (UniProt Q00613); experiment: ATG_HSE_CIS: Attagene CIS-FACTORIAL HepG2 Assay for human Heat Shock Transcription Factor 1 (HSE) (AID 2282953); conditions: HepG2 HSE cis-reporter, Attagene RNA transcription; actives raise or lower the signal
How it was run: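 Liver-derived HepG2 cells carry transiently introduced multiple reporter units governed by cis promoters. Reporter RNA measured 24 h post-dose through reverse transcription, PCR amplification, fluorescent labelling and capillary electrophoresis, normalised to DMSO.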

Measured: AC50

Chain of Hepatocyte nuclear factor 6 (Homo sapiens) (Q9UBC0 whole entry, looked up): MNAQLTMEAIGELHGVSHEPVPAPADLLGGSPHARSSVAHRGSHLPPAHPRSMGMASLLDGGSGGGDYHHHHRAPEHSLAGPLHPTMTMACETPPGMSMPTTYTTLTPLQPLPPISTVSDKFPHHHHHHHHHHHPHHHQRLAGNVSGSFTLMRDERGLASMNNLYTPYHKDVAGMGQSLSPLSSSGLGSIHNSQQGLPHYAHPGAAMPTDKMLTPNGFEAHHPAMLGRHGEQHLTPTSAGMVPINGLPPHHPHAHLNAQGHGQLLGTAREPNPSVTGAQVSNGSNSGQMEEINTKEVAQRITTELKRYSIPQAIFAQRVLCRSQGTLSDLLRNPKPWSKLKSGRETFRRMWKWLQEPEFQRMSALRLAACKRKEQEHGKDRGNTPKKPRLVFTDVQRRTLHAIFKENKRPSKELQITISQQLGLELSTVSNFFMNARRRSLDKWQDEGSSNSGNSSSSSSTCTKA
Chain of Hepatocyte nuclear factor 3-beta (Homo sapiens) (Q9Y261 whole entry, looked up): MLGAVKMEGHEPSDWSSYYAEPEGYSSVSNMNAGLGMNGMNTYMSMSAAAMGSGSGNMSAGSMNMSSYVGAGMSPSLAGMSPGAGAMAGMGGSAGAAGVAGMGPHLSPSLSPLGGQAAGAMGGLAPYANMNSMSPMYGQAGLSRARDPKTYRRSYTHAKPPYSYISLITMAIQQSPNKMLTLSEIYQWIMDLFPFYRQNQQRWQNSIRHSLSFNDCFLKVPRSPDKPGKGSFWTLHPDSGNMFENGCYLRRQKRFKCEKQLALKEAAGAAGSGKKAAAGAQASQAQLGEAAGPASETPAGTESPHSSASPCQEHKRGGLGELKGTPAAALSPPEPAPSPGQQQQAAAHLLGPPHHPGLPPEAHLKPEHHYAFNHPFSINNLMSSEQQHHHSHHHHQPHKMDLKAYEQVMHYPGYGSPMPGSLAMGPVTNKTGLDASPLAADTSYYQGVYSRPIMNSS
Chain of Bile acid receptor (Homo sapiens) (Q96RI1 whole entry, looked up): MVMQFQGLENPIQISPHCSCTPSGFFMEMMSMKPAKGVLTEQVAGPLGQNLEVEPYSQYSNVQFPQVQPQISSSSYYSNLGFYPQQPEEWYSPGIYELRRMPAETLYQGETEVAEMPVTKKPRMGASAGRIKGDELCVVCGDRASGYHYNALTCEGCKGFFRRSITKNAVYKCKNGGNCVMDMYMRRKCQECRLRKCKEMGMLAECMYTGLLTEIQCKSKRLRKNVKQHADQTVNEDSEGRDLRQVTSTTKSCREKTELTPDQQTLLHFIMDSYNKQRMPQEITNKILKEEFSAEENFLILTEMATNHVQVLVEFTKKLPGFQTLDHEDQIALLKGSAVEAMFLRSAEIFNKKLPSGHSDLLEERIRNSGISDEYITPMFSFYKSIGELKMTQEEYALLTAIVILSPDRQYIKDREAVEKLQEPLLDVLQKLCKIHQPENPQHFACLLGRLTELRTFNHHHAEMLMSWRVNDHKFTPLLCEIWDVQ
Chain of Hypoxia-inducible factor 1-alpha (Homo sapiens) (Q16665 whole entry, looked up): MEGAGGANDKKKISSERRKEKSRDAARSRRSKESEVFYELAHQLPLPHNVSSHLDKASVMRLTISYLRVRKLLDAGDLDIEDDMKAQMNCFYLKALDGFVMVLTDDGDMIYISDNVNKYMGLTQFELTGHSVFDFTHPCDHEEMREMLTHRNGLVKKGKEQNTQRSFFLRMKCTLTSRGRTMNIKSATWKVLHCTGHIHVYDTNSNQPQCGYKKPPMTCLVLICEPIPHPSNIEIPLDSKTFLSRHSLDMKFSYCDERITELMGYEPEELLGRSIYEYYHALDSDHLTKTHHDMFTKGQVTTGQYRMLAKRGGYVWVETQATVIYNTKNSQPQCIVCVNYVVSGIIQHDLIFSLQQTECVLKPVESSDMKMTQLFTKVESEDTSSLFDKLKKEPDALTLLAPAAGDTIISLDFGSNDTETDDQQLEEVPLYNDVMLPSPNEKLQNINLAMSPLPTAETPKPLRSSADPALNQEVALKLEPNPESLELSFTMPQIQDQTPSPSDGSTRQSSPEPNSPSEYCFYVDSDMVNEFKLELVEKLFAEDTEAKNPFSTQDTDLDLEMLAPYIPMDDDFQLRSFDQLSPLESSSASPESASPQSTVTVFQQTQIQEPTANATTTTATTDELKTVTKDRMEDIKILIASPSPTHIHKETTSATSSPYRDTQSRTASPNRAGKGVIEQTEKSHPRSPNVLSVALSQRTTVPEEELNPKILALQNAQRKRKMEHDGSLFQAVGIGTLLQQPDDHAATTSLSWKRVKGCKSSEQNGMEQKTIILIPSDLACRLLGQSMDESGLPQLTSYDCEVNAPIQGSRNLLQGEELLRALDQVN
Chain of Heat shock factor protein 1 (Homo sapiens) (Q00613 whole entry, looked up): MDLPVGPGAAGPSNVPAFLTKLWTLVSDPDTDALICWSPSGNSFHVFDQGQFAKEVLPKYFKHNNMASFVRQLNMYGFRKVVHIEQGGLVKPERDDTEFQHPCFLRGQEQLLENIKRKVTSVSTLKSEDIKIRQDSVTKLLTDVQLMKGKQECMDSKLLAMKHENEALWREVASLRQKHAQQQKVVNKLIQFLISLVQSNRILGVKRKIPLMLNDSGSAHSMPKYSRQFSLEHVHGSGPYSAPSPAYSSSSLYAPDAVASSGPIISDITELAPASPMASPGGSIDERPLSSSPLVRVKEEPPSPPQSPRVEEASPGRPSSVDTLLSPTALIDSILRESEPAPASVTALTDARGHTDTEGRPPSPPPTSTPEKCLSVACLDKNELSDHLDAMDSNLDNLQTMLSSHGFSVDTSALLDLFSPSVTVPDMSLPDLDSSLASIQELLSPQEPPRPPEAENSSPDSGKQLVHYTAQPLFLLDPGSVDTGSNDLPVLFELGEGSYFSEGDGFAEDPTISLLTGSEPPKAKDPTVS

CCCOc1ccc(S(=O)(=O)N2CCN(CC)CC2)cc1-c1nc2c(CC)n(Cc3ccccn3)nc2c(=O)[nH]1
active: [3] 22.2 µM | [11] 100 µM | [13] 70 µM | [16] 19.8 µM | [18] 34.8 µM | [19] 2.66 µM
not listed: [20]
inactive: all other assays above

OCC(CO)(CO)CO
active: [5] 100 µM
inactive: [1] | [2] | [3] | [4] | [5] | [6] | [7] | [8] | [9] | [10] | [13] | [14] | [15] | [16] | [17] | [20] | [18] | [19]

CCCCCOC(C)=O
not listed: [16] | [20]
inactive: all other assays above

O=S(=O)(O)c1ccc(N=Nc2c(O)ccc3cc(S(=O)(=O)O)ccc23)cc1
not listed: [16] | [20]
inactive: all other assays above

OC[C@H]1O[C@@H]2O[C@H]3[C@H](O)[C@@H](O)[C@@H](O[C@H]4[C@H](O)[C@@H](O)[C@@H](O[C@H]5[C@H](O)[C@@H](O)[C@@H](O[C@H]6[C@H](O)[C@@H](O)[C@@H](O[C@H]7[C@H](O)[C@@H](O)[C@@H](O[C@H]1[C@H](O)[C@H]2O)O[C@@H]7CO)O[C@@H]6CO)O[C@@H]5CO)O[C@@H]4CO)O[C@@H]3CO
not listed: [11]
inactive: all other assays above

CC(C)CC(C)O (stereo not given)
not listed: [12]
inactive: all other assays above

CC1(C)C(=O)N(Cl)C(=O)N1Cl
not listed: [11] | [19]
inactive: all other assays above
